Results: PubChem BioAssay AID1345085 (National Center for Advancing Translational Sciences (NCATS), 2018)
Inconclusive results are not listed. Active and inactive are the calls of the source. Calls follow the shape of the dose curve; as a rule, active = well fitted cell-killing curve with a large enough effect; inconclusive = small, poorly fitted or top-dose-only effect, or effect the other way; inactive = no such curve, though single readings can be large or run the other way.

Tested on: Jar
Assay: Confirmatory qHTS for gynecologic anti-cancer compounds from libraries of approved drugs and bioactive compounds; also: nearly all actives have a fitted effect of over 55% in size
Settings: gynecologic cancer cell panel viability, ATPlite luminescence, 48 h; series mostly up to 57.6 µM
Excerpt: National Center for Advancing Translational Sciences [NCATS] Assay Overview: Chemotherapeutic drug responses vary from cancer to cancer and from patient to patient. These variations could be caused by a number of factors including patient genomic background, tumor mutations, tumor heterogeneity, and aspects of drug treatment. Chemotherapeutic drug resistance is also a common issue and can lead to ineffective treatment and patient death. Here we have profiled the cell killing effects of thousands of compounds to characterize the responses in three gynecological cancers, identify cancer-selective compounds, and understand the diversity of responses to these compounds from pan-cancer suppressors to single cell line selective compounds. In this assay, we screened a 7,914 compound drug library that included approved drug and bioactive compounds in six ovarian, three cervical, and two placental cancer cell lines using the ATPlite assay for cell viability. ATPlite is a luminescence based assay reliant on the conversion of a luciferase substrate to light in the presence of ATP. As a cytotoxic compound will suppress growth and decrease the number of cells, the concentration of ATP will decrease, and less light signal will be detected in the well. Hits were selected from the primary screen for follow-up confirmation. For the confirmation screens, the ovarian cancer cell lines included CAOV-3, SK-OV-3, SW 626, ES-2, PA-1, and TOV-21G. The cervical cancer cell lines included HeLa, Ca Ski, and C-33 A. The placental cancer cell lines included JEG-3 and JAR. HEK 293T cells were used as the control cell line to determine the selectivity index. The ATPlite assay was used to determine the IC50 values.
Assay Protocol Summary: 1,000 cells in 4 uL of media were dispensed into white, solid bottom 1536-well plates using a Multidrop Combi (Thermo Scientific). The Assay plates were incubated for 16 hours at 37 C with 5% CO2 in assay plates, followed by the addition of 23 nL of DMSO or drug dissolved in DMSO. . Each compound was assayed in 11 concentrations (1:3 dilution) from 57.5 uM to 0.977 nM, using the automated Wako 1536 Pin Tool workstation and incubated at 37 C with 5% CO2 48 hours. 4 uL of ATPlite, the ATP monitoring reagent, was then added to the each well of the assay plates using the Multidrop Combi reagent dispenser followed by incubation for 15 minutes at room temperature. The resulting luminescence was measured using the ViewLux plate reader.
Potency is read from the fitted curve at half-maximal effect.

| Structure (SMILES) | Potency |
| --- | --- |
| Cc1cc(C2CCCCC2)n(O)c(=O)c1 | 8.86 µM (active) |
| Cc1cc(Nc2cc(N3CCN(C)CC3)nc(/C=C/c3ccccc3)n2)n[nH]1 | 24.3 µM (active) |
| NC(=O)Nc1cc(-c2cccc(F)c2)sc1C(=O)NC1CCCNC1 (stereo not given) | 1.22 µM (active) |
| CCCCc1nc2cc(/C=C/C(=O)NO)ccc2n1CCN(CC)CC | 1.22 µM (active) |
| Cn1c(=O)c(-c2c(Cl)cccc2Cl)cc2cnc(Nc3cccc(C(=O)O)c3)nc21 | 2.43 µM (active) |
| Cc1nc(Nc2n[nH]c3c2CN(C(=O)NC(CN(C)C)c2ccccc2)C3(C)C)c2sccc2n1 (stereo not given) | inactive |
| Cc1[nH]c2ccccc2c1CCNCc1ccc(/C=C/C(=O)NO)cc1 | 0.193 µM (active) |
| O=C1NC(=O)C(c2cnc3ccccn23)=C1c1cn2c3c(cccc13)CN(C(=O)N1CCOCC1)CC2 | inactive |
| CCCC(Nc1nc(-c2ccc(NC(=O)NCC)c(OC)c2)ncc1C)c1cccnc1 (stereo not given) | 0.432 µM (active) |
| COc1ccc(-c2nc3ccc(C4=NNC(=O)CC4C)cc3[nH]2)cc1 (stereo not given) | 21.7 µM (active) |
| Cc1cnc(Nc2cccc(CN3CCOCC3)c2)nc1Nc1cccc(S(=O)(=O)NC(C)(C)C)c1 | 21.7 µM (active) |
| Cc1nc(N)nc(N)c1-c1ccc(Cl)c(Cl)c1 | 4.85 µM (active) |
| CC(C)(C)C(=O)OCOP(=O)(COCCn1cnc2c(N)ncnc21)OCOC(=O)C(C)(C)C | 9.68 µM (active) |
| Cc1ccn(-c2ccc(-c3ncco3)cc2)c(=O)c1-c1ccc2nc(N)ncc2c1 | inactive |
| CNc1nccc(-c2cccnc2Oc2cc(C(=O)Nc3cccc(C(F)(F)F)c3)ccc2C)n1 | 19.3 µM (active) |
| Cn1c(=O)c(F)c(Nc2ccc(I)cc2F)c2c(=O)n(CC(O)CO)cnc21 (stereo not given) | inactive |
| CCN(CC)CCNC(=O)c1c(C)[nH]c(/C=C2\C(=O)Nc3ccc(F)cc32)c1C | 25.1 µM (active) |
| CCOc1cc2ncc(C#N)c(Nc3ccc(F)c(Cl)c3)c2cc1NC(=O)/C=C/CN(C)C | 1.72 µM (active) |
| O=c1c(-c2ccc(O)cc2)coc2cc(O)cc(O)c12 | inactive |
| CNCc1ccc(-c2[nH]c3cc(F)cc4c3c2CCNC4=O)cc1 | inactive |

| Structure (SMILES) | Potency |
| --- | --- |
| O=C(CCCCCCC(=O)Nc1ccccc1)NO | 3.85 µM (active) |
| CN1CCN(Cc2ccc(NC(=O)Nc3ccc(Oc4cc(NC(=O)C5CC5)ncn4)cc3)cc2C(F)(F)F)CC1 | 19.3 µM (active) |
| C1CCC(C(CC2CCCCN2)C2CCCCC2)CC1 (stereo not given) | 24.3 µM (active) |
| CCCCc1oc2ccc(NS(C)(=O)=O)cc2c1C(=O)c1ccc(OCCCN(CCCC)CCCC)cc1 | 30.6 µM (active) |
| Nc1ccc(C(=O)Nc2cccc(-c3nc(N4CCOCC4)c4oc5ncccc5c4n3)c2)cn1 | 5.44 µM (active) |
| Cn1cnc([N+](=O)[O-])c1Sc1ncnc2nc[nH]c12 | 27.3 µM (active) |
| c1nc2nc(Nc3ccc(N4CCOCC4)cc3)nc(NC3CCCCC3)c2[nH]1 | 9.43 µM (active) |
| COc1cc2c(cc1-c1c(C)noc1C)ncc1[nH]c(=O)n(C(C)c3ccccn3)c12 (stereo not given) | 27.3 µM (active) |
| CC(C)n1nc(-c2cc3cc(O)ccc3[nH]2)c2c(N)ncnc21 | 5.44 µM (active) |
| COC(C)(C)CCn1nc(Nc2c(C)cccc2C)c2cnc(Nc3ccc(OCCN4CCCC4)c(F)c3)nc21 | 27.3 µM (active) |
| Cc1cc(Nc2nc(N[C@@H](C)c3ccc(F)cc3)c(C#N)cc2F)n[nH]1 | 2.73 µM (active) |
| COc1ccc(-c2ccc3c(N4CCOCC4C)nc(N4CCOCC4C)nc3n2)cc1CO (stereo not given) | inactive |
| CC(C)[C@@H](CS(=O)(=O)C(C)C)N1C(=O)[C@@](C)(CC(=O)O)C[C@H](c2cccc(Cl)c2)[C@H]1c1ccc(Cl)cc1 | 2.73 µM (active) |
| Nc1ccc(-c2ccc3ncc4ccc(=O)n(-c5cccc(C(F)(F)F)c5)c4c3c2)cn1 | 1.22 µM (active) |
| CCC1C(=O)N(C)c2cnc(Nc3ccc(C(=O)NC4CCN(C)CC4)cc3OC)nc2N1C1CCCC1 (stereo not given) | 0.0217 µM (active) |
| Cc1cnc(Nc2ccc(CN3CCOCC3)cc2)nc1Nc1cccc(S(=O)(=O)NC(C)(C)C)c1 | 9.68 µM (active) |
| CC(C)n1c(/C=C/[C@@H](O)C[C@@H](O)CC(=O)O)c(-c2ccc(F)cc2)c2ccccc21 | 10.9 µM (active) |
| CCCc1nn(C)c2c(=O)[nH]c(-c3cc(S(=O)(=O)N4CCN(C)CC4)ccc3OCC)nc12 | inactive |
| CCN(CC)CCCC(C)Nc1c2ccc(Cl)cc2nc2ccc(OC)cc12 (stereo not given) | inactive |
| CN1CCN(c2ccc(OC(F)(F)F)c(Nc3ncc4c(n3)-c3c(c(C(N)=O)nn3CCO)CC4)c2)CC1 | 0.153 µM (active) |
